A selection: hits, their analogues and other compounds. The true share with any hit is near 9.9%.
KDM4E inh: JMJD2E (human) inhibition. B2RXH2. JMJD2E catalytic domain, FDH-coupled NADH fluorescence (FDH is formaldehyde dehydrogenase). Potency, µM (titrated, usually from 57.1 µM), hits mostly inhibitors. actives 1.6% (n = 230,000). AID 2147; note: nearly all actives have a fitted effect of over 50% in size
Target sequence (B2RXH2 1-337 limits assumed): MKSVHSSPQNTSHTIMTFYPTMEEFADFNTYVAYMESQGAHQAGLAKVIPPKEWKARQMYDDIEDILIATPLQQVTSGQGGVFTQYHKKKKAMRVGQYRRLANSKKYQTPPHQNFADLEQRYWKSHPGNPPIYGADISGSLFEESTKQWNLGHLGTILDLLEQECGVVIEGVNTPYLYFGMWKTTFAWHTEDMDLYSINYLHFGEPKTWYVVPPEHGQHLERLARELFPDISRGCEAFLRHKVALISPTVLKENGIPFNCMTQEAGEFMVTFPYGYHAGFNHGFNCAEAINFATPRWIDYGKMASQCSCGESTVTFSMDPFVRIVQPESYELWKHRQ
ALDH1A1 block: inhibitors of human aldehyde dehydrogenase 1A1; P00352; Purified ALDH1A1, NADH fluorescence, propionaldehyde substrate; Potency, µM (series often up to 75.3 µM), most hits filed as inhibitors; actives 7.3% (n = 220,000); AID 1030
Tau ThT inhib: inhibitors of human tau fibril formation, thioflavin T binding; P10636; recombinant tau K18 P301L, heparin-induced fibrillization, ThT fluorescence; Potency, µM (titrated, usually from 57.4 µM), usual class: inhibitors; actives 2.1% (n = 270,000); active = well fitted curve in the direction sought with a large enough effect; inconclusive = small, poorly fitted or top-dose-only effect, or another doubt; inactive = no such curve, though single readings can be large; an effect the other way counts as inactive or inconclusive; note: nearly all actives have a fitted effect of over 55% in size
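Heparin-induced fibrillization of the P301L-mutant K18 repeat-domain fragment of human tau was followed by ThT binding in quantitative high-throughput format.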
HPGD block: HPGD (human) dehydrogenase inhibition | purified HPGD, NADH fluorescence kinetic, PGE2 substrate | P15428 | Potency, µM, usual class: inhibitors | AID 894 | actives 4.3% (n = 150,000)
Target sequence (P15428 whole entry, looked up): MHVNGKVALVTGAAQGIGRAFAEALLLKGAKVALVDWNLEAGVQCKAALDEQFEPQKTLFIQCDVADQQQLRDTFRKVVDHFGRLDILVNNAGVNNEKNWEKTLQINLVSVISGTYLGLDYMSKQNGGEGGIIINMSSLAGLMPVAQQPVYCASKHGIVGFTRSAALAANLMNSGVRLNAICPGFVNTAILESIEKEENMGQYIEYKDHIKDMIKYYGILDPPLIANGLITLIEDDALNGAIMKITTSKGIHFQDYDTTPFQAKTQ
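NADH formation kinetics: reaction with 30 uM PGE2 and 1 mM NAD+ (final), 20 nM enzyme, Tris-HCl pH 8 with Tween 20, after 15 min compound preincubation at room temperature. Fluorescence change, last versus first of five reads.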
Tau fluor counter: counter-screen for tau fibril formation inhibitors; Potency, µM (highest dose often 57.7 µM); actives 0.93% (n = 280,000); tau K18 P301L Alexa594 fluorescence, heparin fibrillization; AID 1463; active = well fitted curve in the direction sought with a large enough effect; inconclusive = small, poorly fitted or top-dose-only effect, or another doubt; inactive = no such curve, though single readings can be large; an effect the other way counts as inactive or inconclusive; note: nearly all actives have a fitted effect of over 55% in size
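Human tau K18 P301L (15 uM unlabeled, 0.24 uM Alexa 594-labeled) in 100 mM sodium acetate pH 7 with 20 uM heparin, 6 hr at 37 C. ThT 30 uM added, 1 hr ambient; Alexa 594 FP and total fluorescence read at 555/632 nm.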
Tau fibril FP: inhibitors of human tau fibril formation; actives 0.39% (n = 280,000); P10636; K18 P301L tau heparin fibrillization, Alexa594 FP, 6 h; Potency, µM (doses to about 57.7 µM), actives largely listed as inhibitors; active = well fitted curve in the direction sought with a large enough effect; inconclusive = small, poorly fitted or top-dose-only effect, or another doubt; inactive = no such curve, though single readings can be large; an effect the other way counts as inactive or inconclusive; note: nearly all actives have a fitted effect of over 55% in size
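Read-out: fluorescence polarization of Alexa 594-labeled tau (0.24 uM), 555 nm excitation, 632 nm emission. Mixtures held 15 uM unlabeled K18 P301L, compound and 20 uM heparin, pH 7 acetate buffer, incubated 6 hr at 37 C.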
Numbers stand for hits; i = inactive; ? = inconclusive; nt = no result shown; ! = not confirmed by another sample; [ ] = another dose, or the depositor's remark. Unless noted, calls come from the whole dose curve; as a rule, active = well fitted inhibition curve with a large enough effect (not every such curve was filed as active); inconclusive = small, poorly fitted or top-dose-only effect, or another doubt; inactive = no such curve, though single readings can be large or run the other way.

SMILES	KDM4E inh	ALDH1A1 block	Tau ThT inhib	HPGD block	Tau fluor counter	Tau fibril FP
O=C(NN1C(=O)/C(=C/c2cccs2)SC1=S)c1ccccc1	i	i	?	i	i	i
COc1cccc2c1C(=O)c1c(O)c3c(c(O)c1C2=O)C[C@@](O)(C(C)=O)C[C@@H]3O[C@H]1C[C@H](N)[C@H](O)[C@H](C)O1	35.5µM!	?	3.98µM	i	i	25.1µM
Cc1ccc(Cn2cnc3nc4c(cc3c2=O)CCCC4)cc1	nt	nt	i	nt	i	i
COc1ccccc1NC(=O)CN1CCCN(S(=O)(=O)c2ccc(Br)cc2)CC1	nt	nt	i	nt	i	i
CCOc1ccc(CNCc2c(C(=O)O)c(C)n(Cc3ccc(C)cc3)c2C)cc1	nt	nt	i	nt	i	i
COC(=O)c1ccc(-c2nc3cc(N)ccc3o2)cc1	i	i	5µM	i	i	i
CN(C)c1ccc(C(=C2C=CC(=[N+](C)C)C=C2)c2ccc(N(C)C)cc2)cc1	?	i	5.01µM	i	7.08µM[quencher]	15.8µM
Cc1cc2cc(C(c3nnnn3Cc3ccccc3)N3CCc4ccccc43)c(=O)[nH]c2cc1C (stereo not given)	?	?	15.8µM	i	i	?
CCCC(=O)N1CCN(c2ccc(NC(=O)c3ccc([N+](=O)[O-])o3)cc2)CC1	i	i	4µM	nt	i	i
COc1ccc(/C=C/c2c([N+](=O)[O-])c(=O)n(C)c(=O)n2C)cc1O	i	?	i	i	i	i
Cc1cc(N2CCN(c3ccccc3)CC2)nc(-c2ccccc2)n1	?	i	?	i	i	i
CCOc1ccc(N=C(NN)c2ccc3ccccc3n2)cc1	?	?	10µM	?	?	i
COC(=O)C(Cc1ccc(O)cc1)NC(=O)c1ccccc1OC (stereo not given)	i	28µM	i	i	i	?
CCCOc1ccc(OC(=O)c2cn(-c3ccc(OC)cc3)c(=O)c3ccccc23)cc1	nt	nt	i	nt	i	i
COc1ccc(-[n+]2c(C)cc(/C=C3\Sc4ccccc4N3C)cc2C)cc1	i	?	?	nt	i	i
CC(C)C[C@H](NC(=O)[C@H](CCCCN)NC(=O)[C@H](CCCNC(=N)N)NC(=O)[C@H](C)NC(=O)[C@H](CO)NC(=O)[C@H](CCCCN)NC(=O)[C@H](CCCNC(=N)N)NC(=O)[C@H](C)NC(=O)CNC(=O)[C@@H](NC(=O)[C@H](Cc1ccccc1)NC(=O)CNC(=O)CNC(=O)[C@@H](N)Cc1ccccc1)[C@H](C)O)C(=O)N[C@@H](C)C(=O)N[C@@H](CC(N)=O)C(=O)N[C@@H](CCC(N)=O)C(=O)O	nt	i	i	nt	i	i
O=[N+]([O-])c1cc(/C=N/N2CCN(c3ccccc3)CC2)ccc1Cl	i	i	?	i	i	i
CCc1cc(=O)oc2c3c(c(Cl)cc12)OCN(Cc1cccc(OC)c1)C3	nt	nt	i	nt	i	i
Cn1c(=O)c2c(nc(N/N=C/c3ccncc3)n2Cc2ccccc2)n(C)c1=O	i	nt	i	nt	i	i
COc1ccc(C2CC(=O)C(CS(=O)(=O)c3ccccc3)C(=O)C2)cc1 (stereo not given)	i	7.94µM	?	nt	i	?
Cc1cc(C)cc(NC(=S)NCc2ccc3[nH]c4c(c3c2)CCCC4)c1	i	i	?	i	10µM[quencher]	?
O=C(/C(=C/c1ccc(Cl)cc1)c1nc2ccccc2[nH]1)c1ccccc1	i	?	40µM	i	i	?
CCc1ccc2oc(-c3cc(NC(=O)c4cccs4)ccc3Cl)nc2c1	nt	nt	i	nt	?	13µM
CCOC(=O)c1ccc(NC(=O)c2c(N3CCCC3=O)c3cc(OC)ccc3n2C)cc1	nt	nt	?	nt	?	i
CCCCC(=O)N(c1ccc2oc(C)c(C(C)=O)c2c1)S(=O)(=O)c1ccc(F)cc1C	nt	nt	i	nt	i	i
SMILES	KDM4E inh	ALDH1A1 block	Tau ThT inhib	HPGD block	Tau fluor counter	Tau fibril FP
CCCCC[C@H](O)/C=C/C1=C(C/C=C\CCCC(=O)O)C(=O)CC1	i	i	i	i	i	i
CCOC(=O)c1ccc(NC(=O)c2cn(-c3ccccc3)nc2-c2ccc(C)cc2)cc1	nt	nt	i	nt	?	8.91µM
CCOc1ccc2c(c1)-c1c(ssc1=S)C(C)(C)N2C	i	?	14.1µM	i	12.6µM[quencher]	i
CCOC(=O)N/N=C/c1ccc(OCCSc2ccc(Cl)cc2)c(OCC)c1	i	i	i	15.8µM	i	i
Oc1cc2c(cc1O)[C@H]1c3ccc(O)c(O)c3OC[C@@]1(O)C2	3.55µM	i	17.8µM	12.6µM	?	?
NC(=O)SCC(=O)Nc1ccccc1C(=O)O	i	i	22.4µM	nt	i	?
Cc1ccc2oc(=O)c3cc(C(=O)Nc4ccc(C)c(F)c4)sc3c2c1	nt	nt	i	nt	i	i
C=CCc1cc(C=O)cc(OCC)c1OCc1ccc(Cl)cc1	i	i	i	i	i	i
COc1ccc(Nc2cc(C)c3cc(NC(=O)COc4cccc(C)c4)ccc3n2)cc1	nt	nt	7.1µM	nt	11µM[quencher]	?
O=C(Nc1ccccc1NC(=O)c1csnn1)c1csnn1	i	?	i	nt	i	i
Cc1cccc2c(=O)cc(CSc3ccccc3NC(=O)c3cccc(F)c3)[nH]c12	nt	nt	i	nt	i	i
O=C(CCSc1ccccc1)N1CCN(C(=O)c2ccco2)CC1	i	22.4µM	i	i	i	i
CCCSc1nc2c(c(=O)[nH]c(=O)n2C)n1Cc1ccc(C)cc1	i	i	i	i	i	i
COc1ccccc1N(CC(=O)NCCSc1ccc(Cl)cc1)S(C)(=O)=O	i	i	i	nt	i	i
CCCC(C(=O)NC1CCCC1)N(C(=O)Cn1nnc(-c2ccc(C)o2)n1)C1CCCC1 (stereo not given)	i	25.1µM	i	?	i	i
COC(=O)N1CCC2(CCN(Cc3ccccc3)CC2)CC1	nt	i	nt	i	nt	nt
COc1ccc(N(CC(C)C)S(=O)(=O)c2nnc(NC(=O)c3cccs3)s2)cc1	nt	nt	i	nt	i	i
Cc1cccc(N/N=C(\C=N\N)C(=O)c2ccc(Br)cc2)c1	i	i	14µM	nt	11µM[quencher]	?
Cc1ccc(O)c(C=Nc2ccc3[nH]ncc3c2)c1	?	?	?	?	i	?
CCOc1ccc2nc(N3CCN(C(=O)c4ccc5c(c4)CCCC5)CC3)sc2c1	nt	nt	?	nt	i	i
O=C1c2cccc3c(Nc4ccccc4Cl)c([N+](=O)[O-])cc(c23)C(=O)N1CCO	i	i	11µM	1.4µM	?	i
CCCN(CCC)C(=O)CSc1nc2n[nH]c(C)c2c(=N)n1-c1ccc(OCC)cc1	i	3.2µM	i	nt	i	i
COc1ccc(/C=N/OC(=O)c2ccc(Cl)cc2)c(Cl)c1OC	i	nt	i	nt	i	i
Cc1ccsc1CN(C(=O)c1oc2cc(Br)ccc2c1C)C1CCS(=O)(=O)C1 (stereo not given)	nt	nt	i	nt	i	i
COc1ccccc1NC(=O)Cc1csc(NC(=S)Nc2ccccc2)n1	i	?	i	i	?	?
COc1ccc(C)cc1S(=O)(=O)Nc1ccc(F)c(Cl)c1	i	i	i	28µM	i	i
COc1c(O)cc2oc(-c3ccc(O)cc3)cc(=O)c2c1O	i	nt	?	nt	i	i
COc1ccc(C(=O)NNC(=O)CSc2nnc(COc3ccccc3OC)n2C)cc1	i	i	i	i	i	i

Compound activity as filed in PubChem.
